Data from PubChem BioAssay AID2417 (National Center for Advancing Translational Sciences (NCATS), 2010).
The whole screen tested about 140,000 compounds, of which about 4,300 (3.1%) were called active. About 21% were inconclusive and are not listed. This is one part of a sample in which actives are shown more often than they occur.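 The calls were made as follows: active = readout at or below -70, meaning at least 70% loss of cells showing the perinucleolar compartment, a nuclear body marking cancer cells; inconclusive = readout between -30 and a set limit; inactive = the rest.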

Experiment: High Content Assay for Compounds that inhibit the Assembly of the Perinucleolar Compartment;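 also: plate controls were DMSO wells for no effect and camptothecin positive control wells for full effect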
Conditions: PC3M PTB-GFP, PNC prevalence imaging, 16 h; at 10 µM; active compounds read low
How it was run: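 PC3M cells stably expressing PTB-GFP, 750–1000 cells/well, treated 16 h at 37 °C with compound (23 nl of library stock), in duplicate. After paraformaldehyde fixation and Hoechst stain, imaged at 20x; PNC prevalence scored by image analysis.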

Activity change (PNC), negative = inhibition, active:
CCOc1cccc(-n2nnnc2-c2ccc(OC)cc2)c1 -83.5%
O=C(Nc1nc(-c2ccc3c(c2)OCO3)cs1)c1ccncc1 -83.5%
O=C(Nc1c2c(nc3ccccc13)CCCC2)c1ccccc1Br -109%
CC(C)CC(CO)N1CCN(C(=O)c2ccc(Cl)cc2Cl)CCC1=O (configuration not stated) -91.5%
COc1ccccc1N1CCN(C(=O)C(=O)N/N=C/c2ccccc2F)CC1 -114%
COc1cc(OC)cc(C(=O)NC2CCN(C(=O)N3c4ccccc4Sc4ccccc43)CC2)c1 -91%
O=C(c1ccc2c(c1)OCO2)N1CCOCC1 -100%
O=C1CCCc2nn(-c3ccccc3)nc21 -100%
COc1ccc(OC)c(-c2c(=O)n(OCc3ccccc3Br)c3ccccc3[n+]2[O-])c1 -113%
CNc1nc(Nc2ccc(C)c(Cl)c2)nc(N)c1[N+](=O)[O-] -113%
N#CC1=C(SCc2ccc(C#N)cc2)N=C(N)C(c2nc(-c3ccccc3)cs2)C12CCCCC2 (configuration not stated) -112%
Cc1ccc(C)c(S(=O)(=O)N2CC(=O)Nc3ccccc32)c1 -86.7%

Activity change (PNC), negative = inhibition, inactive:
Cc1ccnc(N2CCCC(C(=O)Nc3cc(F)ccc3C)C2)n1 (configuration not stated) -22.4%
CCc1nccn1S(=O)(=O)c1cccc([N+](=O)[O-])c1 10%
CCn1c(/C=N/NC(=O)c2ccc(OC)cc2)nc2ccccc21 27.2%
Cc1nn(Cc2ccc(Cl)cc2)c(Cl)c1/C=N/NC(=O)c1cccnc1 35.8%
Cc1ccccc1NC(=O)c1ccc(COc2ccc3c(C)cc(=O)oc3c2)cc1 90.9%
CCn1c(C(C)NC(=O)c2ccc(C)cc2)n[nH]c1=S (configuration not stated) 8.92%
Cc1nc2c(c(=O)n1Cc1ccco1)c1nc3ccccc3nc1n2Cc1ccccc1 32.1%
CCOC(=O)Cc1csc(NC(=O)CSc2ccc(Br)cc2)n1 34.9%
COc1cc(NS(=O)(=O)c2ccc(N=Cc3c(C)[nH]n(-c4ccccc4)c3=O)cc2)nc(OC)n1 -26.4%
CCn1c(Cc2ccccc2)nnc1SCC(=O)Nc1ccccc1 -27.9%
COc1ccc(NC(=S)NC2CCS(=O)(=O)C2)cc1 (configuration not stated) 36.6%
Cc1cc(C)nc(NC(=O)Nc2ccccc2C(F)(F)F)n1 -23.4%
Cc1scc(C(=O)NNC(=S)NCc2ccccc2)c1C 11.8%
Cc1cc(=O)oc2ccc(OCC(=O)O)cc12 55.8%
Cc1ccc(S(=O)(=O)N(NC2=NS(=O)(=O)c3ccccc32)C(=O)c2ccccc2)cc1 35.5%
CC(C)CCN1C(=O)c2ccc(C(=O)Nc3cccc(S(N)(=O)=O)c3)cc2C1=O -6.14%
CC1Cc2ccccc2N1C(=O)CSc1nnc(-c2ccc(S(=O)(=O)N3CCCC3)cc2)n1C (configuration not stated) -4.26%
O=C(Nc1nc2ccccc2s1)c1ccc2c(c1)OCO2 62.8%
COC(=O)C1C(=O)NCC1c1ccc(C)cc1 (configuration not stated) -2.49%
COc1cc(/C=C/C(=O)N2c3ccccc3Sc3ccc(C(F)(F)F)cc32)cc(OC)c1OC -24.5%
CCCCN1C(=O)c2ccc(C(=O)Nc3ccc(S(=O)(=O)N(C)C)cc3)cc2C1=O -17.6%
O=C(Nc1ccccc1)N1CCN(Cc2ccccc2)CC1 47.3%
Cc1ccc(S(=O)(=O)N2CCCC2C(=O)OCc2nc3sc(C)c(C)c3c(=O)[nH]2)cc1 (configuration not stated) 7.12%
Cc1nc2sc(C(=O)c3ccccc3)c(N)c2c2c1CCCC2 7.19%
O=C(c1cccnc1NCc1ccccc1)N1CCOCC1 40.9%
Brc1ccc(C2CC(c3ccccc3)=Nc3ccccc3N2)cc1 (configuration not stated) -29.2%
COc1ccc(OCCNS(=O)(=O)Cc2ccccc2)cc1 21.5%
Cc1cc(OCCN2CCCC2)cc(C(C)C)c1 0%
COc1ccc(/C(N)=N/OC(=O)Cc2ccccc2)cc1 17.5%
CCCc1cc(=O)[nH]c(SCC(=O)N2CCN(S(=O)(=O)c3ccc(C)cc3C)CC2)n1 -20%
NC1=C([N+](=O)[O-])C(c2ccccc2)C2=C(CCCC2=O)O1 (configuration not stated) 6.59%
Cc1nc2ccccc2cc1OCc1ccc(F)cc1 41.2%
CCOC(=O)c1c(NC(=O)Cn2nc(C(F)(F)F)cc2C)sc2c1CCC2 36.1%
Cc1cc2oc(C(=O)Nc3c(C)n(C)n(-c4ccccc4)c3=O)c(C)c2cc1Cl 2.22%
O=C(CN1C2=NCCN2c2ccccc21)c1cccs1 -2.86%
CN1CCN(c2ccc(S(=O)(=O)N3CCCCC3)cc2NC(=O)Cc2ccccc2F)CC1 41.3%
C/C(=N\NC(=O)c1ccc(CSc2nc(C)cc(C)n2)cc1)C1CCCCC1 28.4%
Cc1ccc(NC(=O)CCC(=O)N/N=C/c2ccco2)c(C)c1 -23.4%
CSc1ccc(S(=O)(=O)NC2CCCCC2)cc1 -23.3%
CC(C)c1nccn1S(=O)(=O)c1cc([N+](=O)[O-])ccc1Cl 2.64%
O=C(c1cc(Cl)cc(Cl)c1)N1CCC(=O)N(C(COCc2ccccc2)Cc2ccccc2)CC1 (configuration not stated) 27.5%
O=c1c2sccc2nc(SCc2cc(=O)n3ccccc3n2)n1-c1ccc(Br)cc1 0.678%
Cc1cc(C(=O)COc2ccccc2[N+](=O)[O-])c(C)n1-c1cccc(S(=O)(=O)N2CCOCC2)c1 101%
COc1ccc(/C=N/NC(=O)c2ccccc2)cc1OS(=O)(=O)c1ccccc1 45.9%
CCC(=O)NCCc1nc2ccccc2n1CC 14%
CC(=O)Nc1cccc(NC(=O)c2c(-c3ccccc3)noc2C)c1 19.7%
Cc1ccc(NC(=O)CSCC(=O)NC2CCCCC2)cc1 13.8%
Cc1noc(COc2ccccc2OCC(O)CNC(C)(C)C)n1 (configuration not stated) -3.16%
Cc1cnc(NC(=O)CSc2nnc(-c3ccccc3)n2Cc2ccccc2)s1 -8.74%
COc1ccccc1N1CCN(Cc2nnnn2CCc2ccccc2)CC1 -5.45%
